Experimental data taken from PubChem BioAssay (NCI).
This is part of a sample that, as a whole, favours compounds with a hit. Of some 83,000 tested, about 20% had one in any assay.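 Activity criterion: percent growth below 10, measured after cells in 96-well plates were exposed to a single compound concentration for 48 hours.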 Active and inactive are the calls of the source.

Assays:
Experiment in all cases: NCI-60 one-dose screen, 48 h (100 = growth as untreated, 0 = no growth, -100 = all killed)
Details in all cases: 10 µM unless noted
NCI-H23 lung = system: NCI-H23 lung
NCI-H226 lung = system: NCI-H226 lung
NCI-H322M lung = system: NCI-H322M lung
HOP-62 NSCLC = system: HOP-62 NSCLC
NCI-H460 lung = system: NCI-H460 lung
HOP-92 NSCLC = system: HOP-92 NSCLC
NCI-H522 lung = system: NCI-H522 lung
786-0 renal = system: 786-0 renal
COLO 205 colon = system: COLO 205 colon
A549/ATCC NSCLC = system: A549/ATCC NSCLC

Measured: growth

Oc1ccc(CCCCCCc2ccc(O)cc2)cc1
inactive: NCI-H23 lung 59.5% | NCI-H226 lung 101% | NCI-H322M lung 92% | HOP-62 NSCLC 80.6% | NCI-H460 lung 46.4% | HOP-92 NSCLC 64% | NCI-H522 lung 56.6% | 786-0 renal 14.2% | COLO 205 colon 103%

CCCCNCC(O)c1cc2c(Cl)cc(Cl)cc2c2cc(C(F)(F)F)ccc12 (stereo not given)
active: NCI-H23 lung -72.9% | NCI-H226 lung -69.4% | NCI-H322M lung -82.8% | HOP-62 NSCLC -80.8% | NCI-H460 lung -73.9% | HOP-92 NSCLC -89.5% | A549/ATCC NSCLC -83.3% | 786-0 renal -71.2% | COLO 205 colon -76.8%

CCOC(=O)C(=CNc1ccccc1Cl)C(=O)OCC
inactive: NCI-H23 lung 103% | NCI-H226 lung 122% | NCI-H322M lung 110% | HOP-62 NSCLC 94.5% | NCI-H460 lung 103% | HOP-92 NSCLC 97.2% | NCI-H522 lung 72% | 786-0 renal 87.7% | COLO 205 colon 129%

C[C@@H](C[C@H](CC1CC1)c1ccccc1)c1ccc2ccccc2c1
inactive: NCI-H23 lung 100% | NCI-H226 lung 109% | NCI-H322M lung 101% | HOP-62 NSCLC 104% | NCI-H460 lung 100% | HOP-92 NSCLC 102% | A549/ATCC NSCLC 98.2% | 786-0 renal 101% | COLO 205 colon 109%

CCOC(=O)c1ccc(NC(=O)NC2=NCCS2)cc1
inactive: NCI-H23 lung 18.4% | NCI-H226 lung 13.5% | NCI-H322M lung 77.7% | HOP-62 NSCLC 35.7% | NCI-H460 lung 19.5% | HOP-92 NSCLC 73.6% | A549/ATCC NSCLC 22.5% | 786-0 renal 33.8% | COLO 205 colon 103%

CCCCCCCCCC1=NC(C)(C)CN1C(C)(C)CO
inactive: NCI-H23 lung 89.1% | NCI-H226 lung 105% | NCI-H322M lung 89.4% | HOP-62 NSCLC 100% | NCI-H460 lung 105% | HOP-92 NSCLC 91% | A549/ATCC NSCLC 99.6% | 786-0 renal 100% | COLO 205 colon 184%

Cc1cc(C)cc(NC(=O)Cn2nncc2CN2C(=O)CSC2=O)c1
inactive: NCI-H23 lung 97.5% | NCI-H226 lung 104% | NCI-H322M lung 109% | HOP-62 NSCLC 102% | NCI-H460 lung 107% | HOP-92 NSCLC 124% | A549/ATCC NSCLC 102% | 786-0 renal 108% | COLO 205 colon 108%

C=C(C)c1ccc(/C=N/NC(N)=S)cc1
inactive: NCI-H23 lung 103% | NCI-H226 lung 86.3% | NCI-H322M lung 111% | HOP-62 NSCLC 77.4% | NCI-H460 lung 99.9% | HOP-92 NSCLC 131% | NCI-H522 lung 103% | 786-0 renal 11.4% | COLO 205 colon 120%

CC(=O)Nc1ccc(Cl)cc1Cl
inactive: NCI-H23 lung 111% | NCI-H226 lung 95.5% | NCI-H322M lung 114% | HOP-62 NSCLC 110% | NCI-H460 lung 114% | HOP-92 NSCLC 107% | NCI-H522 lung 89.4% | 786-0 renal 106% | COLO 205 colon 130%

O=C1c2ccccc2C2N1CCC1CCc3ccccc3N12 (stereo not given)
inactive: NCI-H23 lung 99.5% | NCI-H226 lung 90.2% | NCI-H322M lung 85.4% | HOP-62 NSCLC 108% | NCI-H460 lung 104% | HOP-92 NSCLC 73.6% | A549/ATCC NSCLC 99.1% | 786-0 renal 99.7% | COLO 205 colon 112%

CCOC(=O)C(Nc1ccccc1)C(=O)OCC
inactive: NCI-H23 lung 108% | NCI-H226 lung 99.6% | NCI-H322M lung 88.1% | HOP-62 NSCLC 101% | NCI-H460 lung 115% | HOP-92 NSCLC 72.9% | A549/ATCC NSCLC 100% | 786-0 renal 110% | COLO 205 colon 119%

CC(C)c1ccc(Cn2ccc3c4c(N)nc(NC5CC5)nc4ccc32)cc1
active: NCI-H23 lung -71.3% | NCI-H226 lung -73.3% | NCI-H322M lung -93.2% | HOP-62 NSCLC -74.8% | NCI-H460 lung -84.2% | HOP-92 NSCLC -88.2% | NCI-H522 lung -81.8% | 786-0 renal -91.6% | COLO 205 colon -78%

COc1ccc(NC(=O)/C=C/c2ccc(Cl)c(Cl)c2)cn1
inactive: NCI-H23 lung 84.7% | NCI-H226 lung 68.3% | NCI-H322M lung 91.6% | HOP-62 NSCLC 90.1% | NCI-H460 lung 99% | HOP-92 NSCLC 87.1% | A549/ATCC NSCLC 79.1% | 786-0 renal 85.6% | COLO 205 colon 101%

C/C(=N\NC(=S)N1CCCCC1)c1ccccn1
inactive: NCI-H23 lung 30.8% | HOP-62 NSCLC 21% | 786-0 renal 15.5%
active: NCI-H226 lung 7.07% | NCI-H322M lung 4.53% | NCI-H460 lung -23.9% | HOP-92 NSCLC -1.04% | A549/ATCC NSCLC 9.13% | COLO 205 colon -14%

N#Cc1c(N)c(C(=O)c2ccc3c(c2)OCCO3)n2c1CCCC2
inactive: NCI-H23 lung 42.7% | NCI-H226 lung 81.7% | NCI-H322M lung 25.3% | HOP-62 NSCLC 35.4% | NCI-H460 lung 15.9% | HOP-92 NSCLC 64.4% | A549/ATCC NSCLC 34.5% | 786-0 renal 53% | COLO 205 colon 14.9%

Fc1ccc(-c2ccnc3nc(-c4ccncc4)nn23)cc1
inactive: NCI-H23 lung 112% | NCI-H226 lung 102% | NCI-H322M lung 99.4% | HOP-62 NSCLC 113% | NCI-H460 lung 104% | HOP-92 NSCLC 120% | NCI-H522 lung 107% | 786-0 renal 88.8% | COLO 205 colon 108%

Brc1cccc(-n2ncc3c(Nc4ccc(-c5nnc(-c6ccccc6)o5)cc4)ncnc32)c1
inactive: NCI-H23 lung 94.5% | NCI-H226 lung 90.2% | NCI-H322M lung 104% | HOP-62 NSCLC 89.6% | NCI-H460 lung 109% | HOP-92 NSCLC 104% | NCI-H522 lung 98.3% | 786-0 renal 104% | COLO 205 colon 107%

COc1ccc2[nH]c(C(=O)OCc3ccc4cccc(O)c4n3)cc2c1
active: NCI-H23 lung -3.84% | NCI-H226 lung -68.1% | NCI-H460 lung 7.31% | HOP-92 NSCLC -78.2% | 786-0 renal -76.1% | COLO 205 colon -69.1%
inactive: NCI-H322M lung 62.7% | HOP-62 NSCLC 35% | A549/ATCC NSCLC 21.2%

CNCCCNc1ccnc2cc(Cl)ccc12
active: NCI-H23 lung -50.4% | NCI-H226 lung -17.6% | NCI-H322M lung -40.7% | HOP-62 NSCLC -27.1% | NCI-H460 lung -28.2% | HOP-92 NSCLC -17.9% | NCI-H522 lung -62.3% | 786-0 renal 3.83% | COLO 205 colon -88.9%

C=CCn1c(SCC(=O)Nc2ccc(/C(C)=N\O)cc2)nnc1-c1cc(-c2ccc(Cl)cc2)nc2ccccc12
inactive: NCI-H23 lung 24.1% | NCI-H226 lung 50.7% | NCI-H322M lung 26.2% | HOP-62 NSCLC 49.6% | NCI-H460 lung 17.2% | HOP-92 NSCLC 50.4% | A549/ATCC NSCLC 19.4% | 786-0 renal 23% | COLO 205 colon 27.8%

C=C(C)C1CCC2(C(=O)O)CCC3(C)C(CCC4C5(C)CCC(O)C(C)(C)C5CCC43C)C12 (stereo not given)
inactive: NCI-H226 lung 33.2%
active: NCI-H23 lung -50.3% | NCI-H322M lung 6.5% | HOP-62 NSCLC -59.1% | NCI-H460 lung -22.5% | HOP-92 NSCLC -26.2% | A549/ATCC NSCLC -53.5% | 786-0 renal -66.5% | COLO 205 colon -45.3%

CCCCn1c(-c2ccc(F)cc2)nc2cc(OC)c(OC)cc2c1=O
inactive: NCI-H23 lung 101% | NCI-H226 lung 93.8% | NCI-H322M lung 78% | NCI-H460 lung 112% | HOP-92 NSCLC 66.1% | NCI-H522 lung 93.7% | COLO 205 colon 121%
active: HOP-62 NSCLC -11.2%

O=NN(CC(=O)NNc1ccccc1)CC(=O)NNc1ccccc1
inactive: NCI-H23 lung 103% | NCI-H226 lung 85.9% | NCI-H322M lung 85% | HOP-62 NSCLC 87.8% | NCI-H460 lung 66.2% | HOP-92 NSCLC 88.5% | A549/ATCC NSCLC 65.9% | 786-0 renal 90.9% | COLO 205 colon 68.6%

CN=C1C=C/C(=N/N=c2/ccn(O)cc2C)C=C1C
inactive: NCI-H23 lung 90% | NCI-H226 lung 103% | NCI-H322M lung 113% | HOP-62 NSCLC 97.2% | NCI-H460 lung 111% | HOP-92 NSCLC 85.7% | A549/ATCC NSCLC 88.8% | 786-0 renal 89.3% | COLO 205 colon 138%

COc1ccc(/C=C(/C(=O)N2CCN(c3ccccc3)CC2)c2cc(OC)c(OC)c(OC)c2)cc1N
active: NCI-H460 lung 6.98% | NCI-H522 lung 3.2% | COLO 205 colon -21.2%
inactive: NCI-H23 lung 39.4% | NCI-H226 lung 40.5% | NCI-H322M lung 49.8% | HOP-62 NSCLC 30.4% | HOP-92 NSCLC 92.2% | 786-0 renal 25.7%

CC1=C(C(=O)Nc2ccc(F)cc2)C(c2ccc(Cl)cc2)C2=C(CC(C)(C)CC2=O)N1 (stereo not given)
inactive: NCI-H23 lung 86% | NCI-H226 lung 84.1% | NCI-H322M lung 102% | HOP-62 NSCLC 97.2% | NCI-H460 lung 96.4% | HOP-92 NSCLC 62% | A549/ATCC NSCLC 78.3% | 786-0 renal 88.3% | COLO 205 colon 97%

COc1c(-c2cc(-c3ccc(C)o3)[nH]c(=O)n2)c(O)cc2occc12
inactive: NCI-H23 lung 68.8% | NCI-H226 lung 67.3% | NCI-H322M lung 90.7% | HOP-62 NSCLC 52.1% | NCI-H460 lung 44.4% | HOP-92 NSCLC 67.3% | A549/ATCC NSCLC 47.1% | 786-0 renal 93.9% | COLO 205 colon 104%

COc1cccc(NC(=O)c2c(-c3ccccc3)c(-c3ccccc3)n[nH]c2=O)c1
inactive: NCI-H23 lung 101% | NCI-H226 lung 100% | NCI-H322M lung 111% | HOP-62 NSCLC 102% | NCI-H460 lung 98% | HOP-92 NSCLC 112% | NCI-H522 lung 89.2% | 786-0 renal 97.6% | COLO 205 colon 110%

CC(=O)[C@H]1CC[C@H]2[C@@H]3CC[C@H]4CC=CC[C@]4(C)[C@H]3CC[C@]12C
inactive: NCI-H23 lung 96.8% | NCI-H226 lung 92.9% | NCI-H322M lung 95.2% | HOP-62 NSCLC 109% | NCI-H460 lung 104% | HOP-92 NSCLC 101% | A549/ATCC NSCLC 84% | 786-0 renal 91.7% | COLO 205 colon 106%
